Here are results for 94 molecules from PubChem BioAssay AID449762 (Southern Research Specialized Biocontainment Screening …, 2010).

SMILES strings stand for the structures. Hit rate of the full screen: of about 330,000 compounds, about 1,900 (0.58%) were called active. Inconclusive results (about 4%) are left out. Only a sample is shown. Entries with a potency or affinity are not part of this list. Values without a mark were called inactive. No stated cut-off is given here; in the data, inconclusive means inhibition above about 70% without an active follow-up result; inactive means below that.

This assay is described as follows: M. tuberculosis growth inhibition, HTS (AID 449762).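 Further: bacterial growth assessed after seven days of incubation.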 Particulars: M. tuberculosis H37Rv growth inhibition, 7H9 media; at 25 µM; hits give high values.
In the case of `CC(OC(=O)c1nn(C(C)C)c(=O)c2ccccc12)C(=O)Nc1ncc(Cl)cc1Cl` (centres undefined), the inhibition is -5.66%.

Consider `Cc1cc(=O)oc2cc(OC(C)C(=O)N3CCCc4ccccc43)ccc12` (centres undefined), for which the inhibition is -5.32%.

Turning to `CC(NCC1COc2ccccc2O1)C1COc2ccccc2O1` (centres undefined), the inhibition is -4.91%.

In the case of `CC1CN(c2ccc(Cl)nn2)CC(C)O1` (centres undefined), the inhibition was 7.67%.

As to `COc1ccc(C(CCN(Cc2ccc(OC)c(OC)c2)C(C)=O)C(C)C)cc1` (centres undefined), the inhibition was 2.76%.

As to `COc1ccc(C(CCN(Cc2ccc(OC)c(OC)c2)C(C)=O)c2ccccc2)cc1` (centres undefined), the inhibition was -0.43%.

`CCC1CN(C(=O)N2CCC(C(=O)Nc3ccccc3OC)CC2)c2ccccc2O1` (centres undefined): the inhibition was 10.6%.

Regarding `O=S(=O)(c1ccc2ccccc2c1)N1CCN(S(=O)(=O)N2CCCCC2)CC1`, the inhibition was 0.71%.

On to `COc1ccc(C2=NOC(C(=O)N3CCN(C(=O)c4ccco4)CC3)C2)cc1OC` (centres undefined), for which the inhibition is 2.5%.

`O=C(c1ccco1)N1CCN(C(=O)C2CC(c3ccc(F)cc3)=NO2)CC1` (centres undefined): the inhibition was 10.6%.

Consider `Cn1c(CSc2nc3ccccc3s2)nnc1SCC(=O)NCCN1CCOCC1`, for which the inhibition is 1.49%.

Turning to `CCCCn1nc(C(=O)Oc2ccc3c(C)cc(=O)oc3c2)c2ccccc2c1=O`, the inhibition was 64.9%.

With `CCOC(=O)CSc1nc2ccccc2c(=O)n1CC`, the inhibition is -0.95%.

Turning to `CCn1c(SCC(=O)NC2CCCCC2)nc2ccccc2c1=O`, the inhibition is -17.1%.

Consider `O=C(Nc1ccn([C@H]2CC[C@@H](CO)O2)c(=O)n1)c1ccccc1`, for which the inhibition is -7.83%.

On to `O=C(COC(=O)/C=C/c1cccc(Br)c1)NC1CCCCC1`, for which the inhibition is 1.15%.

In the case of `CCC(C(=O)n1cccc1C#N)c1ccccc1C` (centres undefined), the inhibition is -5.42%.

In the case of `CCOC(=O)c1nn(-c2ccc(Cl)cc2)cc1O`, the inhibition was 47.5%.

As for `CCOC(=O)c1nn(-c2ccc(C)cc2)cc1O`, the inhibition is 25.8%.

As for `O=C(/C=C/Nc1ccc(Br)cc1F)c1ccco1`, the inhibition is 4.98%.

Regarding `O=C(Oc1ccc(Br)cc1C(=O)/C=C/c1ccccc1F)c1ccco1`, the inhibition was 0.45%.

As for `CCNS(=O)(=O)c1ccc(C(=O)OCC(=O)N2CCCc3ccccc32)cc1`, the inhibition is 5.95%.

For `CS(=O)(=O)c1ccc(C(=O)OCC(=O)N2CCCc3ccccc32)cc1`, the inhibition was -0.56%.

Take `O=C1C=C(NCc2ccco2)C2(CCCCC2)O1`: the inhibition is -1.04%.

As for `CCNc1nc(NC(C)C)nc(ON=C(C)C)n1`, the inhibition is -5.67%.

In the case of `Cc1cc(C(=O)N=Nc2c(O)n(C)c3ccccc23)c(C)o1`, the inhibition was 5.51%.

As to `COc1ccc(C(C)=O)cc1COC(=O)c1cc(C)nc2ccccc12`, the inhibition is 11.9%.

Consider `COc1ccc(C(C)=O)cc1COC(=O)c1cc2ccccc2cc1O`, for which the inhibition is -1.43%.

As to `C=CCn1c(C)c(/C=C/c2cc[n+](C)cc2)c2ccccc21`, the inhibition was 0.73%.

On to `Cc1ccc2[nH]cc(/C=C/c3cc[n+](C)cc3)c2c1`, for which the inhibition was -0.27%.

As for `Cc1c(C)n2c(SCC(=O)Nc3cccc4ccccc34)nnc2[nH]c1=O`, the inhibition was 5.62%.

As to `C/C(=N\OC(=O)c1c(-c2c(F)cccc2Cl)noc1C)c1nccs1`, the inhibition is 3.84%.

As to `Cc1onc(-c2c(Cl)cccc2Cl)c1C(=O)O/N=C(\C#N)c1c(Cl)cccc1Cl`, the inhibition was -0.37%.

For `CCOC(=O)[C@H]1[C@H]2COc3ccc(Br)cc3[C@@H]2N2C(=O)N(c3ccccc3)C(=O)[C@@]12C`, the inhibition was 6.24%.

Consider `CCOc1ccc(CNC(=O)C2CCCN(S(=O)(=O)N3CC(C)CC(C)C3)C2)cc1OC` (centres undefined), for which the inhibition is -1.45%.

`COC(OC)c1ccnc(-c2ccc(OC(=O)c3ccccc3)cc2)n1`: the inhibition is 57%.

Take `COC(OC)c1ccnc(-c2ccc(OC(C)=O)cc2)n1`: the inhibition is 0.19%.

Take `CCC[N+](CC#Cc1ccccc1)(CCC)CC(=O)OC`: the inhibition is 0.57%.

`Cc1occc1-c1nnc(SCC(=O)NC2CC2)n1C(C)C`: the inhibition was 6.3%.

With `CCOCCn1c(=O)c2c(nc3n2CCCN3Cc2ccccc2)n(C)c1=O`, the inhibition was 4.47%.

As to `CCCC(O)(c1ccc(CC)cc1)C(CN1CCOCC1)c1ccccc1` (centres undefined), the inhibition is 9.99%.

Regarding `CCOC(=O)N1CCC(n2c(SCC(=O)c3ccccc3)nc3ccsc3c2=O)CC1`, the inhibition is -5.37%.

Take `CCOC(=O)CSc1nc2ccsc2c(=O)n1C1CCN(C(=O)OCC)CC1`: the inhibition was 39.3%.

Turning to `COc1ccc(/C=N/NC(=O)c2cccc(C(=O)N/N=C/c3ccc(OC)cc3)n2)cc1`, the inhibition is -1.47%.

Regarding `O=C(CN1C(=O)COc2ccccc2C1=O)c1ccc2c(c1)OCCO2`, the inhibition is 4.6%.

With `O=C(OC(C(=O)c1c[nH]c2ccccc12)c1ccccc1)c1cnccn1` (centres undefined), the inhibition was 1.97%.

As to `Nc1nnnn1/N=C/C=C/c1ccccc1`, the inhibition is -3.78%.

Regarding `Nc1nnnn1/N=C/c1ccccc1`, the inhibition was -0.26%.

`CCOC(=O)N1CCC(N2C(=O)c3ccc(C(=O)Nc4ccc(F)cc4F)cc3C2=O)CC1`: the inhibition was -5.69%.

As for `CCOC(=O)N1CCN(S(=O)(=O)c2ccc(C(=O)N(CCN(C)C)c3nc4c(C)cccc4s3)cc2)CC1`, the inhibition is -14.4%.

For the molecule `CC1=C(c2ccc(F)cc2)[N+](=O)C(C)(C)N1[O-]`, the inhibition was -6.06%.

`Cc1ccc(C(C(=O)NC(C)(C)C)N(Cc2ccccc2)C(=O)c2snc(C(N)=O)c2N)o1` (centres undefined): the inhibition is -7.23%.

As for `COc1ccc(/C=C2/C(=O)N(c3ccccc3)N=C2C)cc1OC`, the inhibition is 8.2%.

For `COc1cc(/C=C2/C(=O)N(c3ccccc3)N=C2C)ccc1OS(=O)(=O)c1ccccc1`, the inhibition is 11%.

As for `CCOC(=O)N1CCN(Cc2ccc3ccccc3c2)CC1`, the inhibition was 9.89%.

`CCCCC(=O)Nc1cccn2ncnc12`: the inhibition was -5.05%.

`O=C(Nc1cccn2ncnc12)C(Cl)Cl`: the inhibition is 8.05%.

As to `Cc1ccc(/C=C2/SC(=S)N(CCC(=O)N3CCOCC3)C2=O)cc1`, the inhibition is -5.59%.

For the molecule `CCCn1c(=N)n(CC(=O)c2ccc(Cl)cc2)c2ccccc21`, the inhibition is 20.9%.

Turning to `CCCCn1c(=N)n(CC(=O)c2ccc(OC)cc2)c2ccccc21`, the inhibition is 2.91%.

For the molecule `Cc1ccc(S(=O)(=O)NCc2ccc(C(=O)NCc3cccnc3)cc2)cc1`, the inhibition was -0.01%.

In the case of `Cc1cc(NC(=O)c2cc(-c3cccc(Cl)c3)on2)no1`, the inhibition was 4.25%.

As to `O=C(NNS(=O)(=O)c1ccccc1[N+](=O)[O-])c1ccccc1[N+](=O)[O-]`, the inhibition was -1.87%.

In the case of `C=CCSC1=N/C(=C\c2ccc3c(c2)OCO3)C(=O)S1`, the inhibition was 2.93%.

Regarding `Cc1nc(N=C(N)N)nc2ccccc12`, the inhibition was 0.45%.

Take `CCc1nc(N=C(N)N)nc2ccccc12`: the inhibition was -2.46%.

Turning to `Cc1ccc(C2C(=O)c3ccccc3C2=O)cc1`, the inhibition was 7.43%.

As to `Cc1cc(C2C(=O)c3ccccc3C2=O)c(C)c(C)c1C`, the inhibition is 30.3%.

With `CC(=O)NC12CC3CC(C1)CC(C(=O)N(C)CC(=O)Nc1cccc(F)c1)(C3)C2`, the inhibition is 6.36%.

In the case of `CC(NC(=O)c1cc(COc2c(F)cccc2F)on1)c1cnn(-c2ccccc2)c1` (centres undefined), the inhibition is 1.01%.

Consider `CCCCn1c(N)c(N(CC(C)C)C(=O)C2CCN(c3ncnc4sc(C)c(C)c34)CC2)c(=O)[nH]c1=O`, for which the inhibition was 54.4%.

For the molecule `Cc1sc2ncnc(N3CCC(C(=O)N(C)CC(=O)Nc4ccccc4Cl)CC3)c2c1C`, the inhibition is 67.4%.

Consider `CNC(=O)CSc1nnc(-c2ccco2)n1-c1cccc(C)c1C`, for which the inhibition is -8.51%.

Regarding `O=C(Cc1ccc(F)cc1)NCCS(=O)(=O)N1CCN(c2ccccc2)CC1`, the inhibition was -9.43%.

For the molecule `COc1ccc(/C=C2\SC(=S)N(Cc3cccnc3)C2=O)cc1C`, the inhibition is 12.2%.

In the case of `Cc1ccc(S(=O)(=O)N2CCC(C(=O)OCC(=O)NCCc3ccccc3)CC2)cc1C`, the inhibition is 1.72%.

On to `CCOC(=O)C1CCN(S(=O)(=O)c2ccc(C)c(C)c2)CC1`, for which the inhibition is -5.37%.

In the case of `COc1cccc(NC(=O)[C@H](Cc2ccccc2)NC(=O)[C@@H]2Cc3ccccc3CN2)c1`, the inhibition is -7.04%.

On to `O=C(Nc1ccc(C(F)(F)F)cc1-c1ccccc1)c1ccccc1`, for which the inhibition was -5.73%.

Turning to `O=C(Nc1cnccn1)C1c2ccccc2Oc2ccccc21`, the inhibition was -4.63%.

Consider `CCOC(=O)c1c(C)[nH]c(C)c1C(=O)CN1C(=O)NC2(CCC(C)CC2)C1=O` (centres undefined), for which the inhibition was -4.05%.

As for `CCc1ccc2oc(-c3cc(N)ccc3O)nc2c1`, the inhibition is -0.82%.

Take `CCc1ccc2oc(-c3cc(N)cc(C)c3O)nc2c1`: the inhibition is 42.6%.

Regarding `O=C1c2cc(O)cc(O)c2C(=O)c2c1cc(O)c([C@@H](CO)CCO)c2O`, the inhibition was -12.7%.

As to `O=C(O)c1cc(O)c2c(c1)C(=O)c1cc(O)cc(O)c1C2=O`, the inhibition was -5.47%.

On to `CCOc1ccccc1NC(=S)NC1CCCCC1`, for which the inhibition was -19.5%.

As to `CCc1nn(CC(=O)NCCN2CCN(C)CC2)c(=O)c2cc3c(OC)cccc3n12`, the inhibition is 7.05%.

In the case of `CCc1ccc(N=CC2=C(O)CC(c3ccco3)CC2=O)cc1` (centres undefined), the inhibition is 0.59%.

For the molecule `Cc1ccc(N=CC2=C(O)CC(c3ccco3)CC2=O)cc1` (centres undefined), the inhibition is -6.24%.

In the case of `Cc1cccc(C)c1NC(=O)C1NC(=O)CC1c1ccccc1` (centres undefined), the inhibition is 17.9%.

Consider `CCOc1ccc(C2/C(=C(/O)c3ccc(S(=O)(=O)N4CCCCC4)cc3)C(=O)C(=O)N2CCCOC)cc1OC` (centres undefined), for which the inhibition was -12.5%.

In the case of `COc1ccc(N(C(C)C(=O)NN=C2CCCC2)S(C)(=O)=O)cc1` (centres undefined), the inhibition was -2.55%.

On to `COc1ccc(-n2ccnc2)cc1`, for which the inhibition is 1.26%.

Regarding `Cc1ccc2cccc(Oc3ncnc4sc(C)c(C)c34)c2n1`, the inhibition is 42%.
